In the supplement of paper PMC11732987, “Enantioselective OTUD7B fragment discovery through chemoproteomics screening and high-throughput optimisation” (Communications Chemistry, 2025):
Values without a mark were called inactive.

Tests used:
Experiment in all cases: log2 ratio of Biotin-Ahx-Ub-VS probe labelling (compound/DMSO); higher = less target engagement, active = hit call of the paper (q ≤ 0.05, log2 ratio ≤ -1)
Conditions in all cases: treatment time: 3 h
[1] = compound: ClCC(=O)NC1CCCc2ccccc12
Outline: (§1)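 HEK293T lysate (495 µg per sample, in Tris/CHAPS/IGEPAL buffer with protease inhibitors) was treated in triplicate with compound at 50 or 200 µM or with DMSO for 3 h. It was then treated with Biotin-Ahx-Ub-VS (0.5 µM final) for 1 h. Labelled DUBs were NeutrAvidin-enriched, digested with LysC and trypsin, and run by diaPASEF LC-MS/MS. Median-normalised label-free quantities gave average log2 ratios compound/DMSO by unpaired t-test, using proteins with ≥2 unique peptides.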

[2] = compound: ClCC(=O)NC1CCOc2ccc(Cl)cc12
Outline: as §1

[3] = compound: ClCC(=O)NC1CCSc2ccccc12
Outline: as §1

[4] = compound: ClCC(=O)N[C@H]1CCCc2ccccc12
Outline: as §1

[5] = compound: Fc1ccc(N2CCN(c3nc4c(CN(C(CCl)=O)CC4)cn3)CC2)cc1.Cl.Cl
Outline: as §1

Chain of UniProt P40818 (P40818 whole entry): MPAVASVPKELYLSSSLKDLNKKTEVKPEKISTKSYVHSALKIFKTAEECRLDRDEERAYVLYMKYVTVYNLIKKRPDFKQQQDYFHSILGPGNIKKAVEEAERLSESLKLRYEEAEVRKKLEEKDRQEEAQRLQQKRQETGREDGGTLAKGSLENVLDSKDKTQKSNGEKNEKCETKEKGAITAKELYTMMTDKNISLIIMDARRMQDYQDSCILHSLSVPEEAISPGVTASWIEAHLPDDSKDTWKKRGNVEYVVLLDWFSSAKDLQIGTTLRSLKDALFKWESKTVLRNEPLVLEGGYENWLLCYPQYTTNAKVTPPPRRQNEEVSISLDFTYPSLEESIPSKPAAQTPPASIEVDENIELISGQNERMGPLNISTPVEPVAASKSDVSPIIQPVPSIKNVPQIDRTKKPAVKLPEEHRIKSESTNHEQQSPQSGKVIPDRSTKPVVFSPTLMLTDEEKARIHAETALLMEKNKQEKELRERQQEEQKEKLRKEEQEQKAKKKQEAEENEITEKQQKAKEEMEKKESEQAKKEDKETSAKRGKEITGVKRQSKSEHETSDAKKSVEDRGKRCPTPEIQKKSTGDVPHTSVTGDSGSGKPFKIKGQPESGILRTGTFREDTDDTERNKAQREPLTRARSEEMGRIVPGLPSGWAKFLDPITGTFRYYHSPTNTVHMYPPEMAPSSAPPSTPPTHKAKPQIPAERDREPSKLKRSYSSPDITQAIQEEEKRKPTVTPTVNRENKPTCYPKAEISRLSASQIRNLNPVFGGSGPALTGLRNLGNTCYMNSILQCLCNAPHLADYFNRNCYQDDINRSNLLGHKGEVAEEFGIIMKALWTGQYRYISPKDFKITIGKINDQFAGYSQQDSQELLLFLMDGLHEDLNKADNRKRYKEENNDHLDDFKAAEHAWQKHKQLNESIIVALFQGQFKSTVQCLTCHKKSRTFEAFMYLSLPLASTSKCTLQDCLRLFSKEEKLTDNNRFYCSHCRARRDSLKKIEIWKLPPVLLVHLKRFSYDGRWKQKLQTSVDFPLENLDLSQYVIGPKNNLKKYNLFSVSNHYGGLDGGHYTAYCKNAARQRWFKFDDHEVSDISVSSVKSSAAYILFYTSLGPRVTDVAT
Chain of UniProt Q13107 (Q13107 whole entry): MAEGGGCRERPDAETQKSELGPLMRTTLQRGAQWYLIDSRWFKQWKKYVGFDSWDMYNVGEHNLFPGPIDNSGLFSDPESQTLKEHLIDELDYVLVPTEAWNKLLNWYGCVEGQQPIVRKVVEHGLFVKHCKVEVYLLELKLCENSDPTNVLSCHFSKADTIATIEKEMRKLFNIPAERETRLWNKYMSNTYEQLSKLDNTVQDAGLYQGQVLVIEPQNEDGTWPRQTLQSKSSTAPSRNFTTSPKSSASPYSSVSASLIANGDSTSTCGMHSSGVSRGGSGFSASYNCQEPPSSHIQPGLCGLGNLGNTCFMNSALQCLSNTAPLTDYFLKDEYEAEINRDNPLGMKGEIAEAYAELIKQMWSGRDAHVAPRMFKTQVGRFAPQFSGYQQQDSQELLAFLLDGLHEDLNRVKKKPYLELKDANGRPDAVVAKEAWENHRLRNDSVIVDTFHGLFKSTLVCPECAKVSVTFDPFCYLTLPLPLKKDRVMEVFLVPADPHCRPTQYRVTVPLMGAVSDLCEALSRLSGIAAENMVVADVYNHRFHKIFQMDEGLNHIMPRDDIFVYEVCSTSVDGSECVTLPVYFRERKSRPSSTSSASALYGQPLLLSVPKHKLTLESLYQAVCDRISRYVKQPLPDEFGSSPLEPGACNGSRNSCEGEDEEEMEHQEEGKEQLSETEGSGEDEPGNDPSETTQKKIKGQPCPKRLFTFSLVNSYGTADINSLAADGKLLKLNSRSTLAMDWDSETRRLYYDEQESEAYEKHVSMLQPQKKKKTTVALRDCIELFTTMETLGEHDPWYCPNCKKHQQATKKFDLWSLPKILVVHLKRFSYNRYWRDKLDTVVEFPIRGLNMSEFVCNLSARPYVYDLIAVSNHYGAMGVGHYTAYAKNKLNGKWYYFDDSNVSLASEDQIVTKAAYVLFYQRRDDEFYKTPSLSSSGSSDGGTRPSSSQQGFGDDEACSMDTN
Chain of UniProt O00487 (O00487 whole entry): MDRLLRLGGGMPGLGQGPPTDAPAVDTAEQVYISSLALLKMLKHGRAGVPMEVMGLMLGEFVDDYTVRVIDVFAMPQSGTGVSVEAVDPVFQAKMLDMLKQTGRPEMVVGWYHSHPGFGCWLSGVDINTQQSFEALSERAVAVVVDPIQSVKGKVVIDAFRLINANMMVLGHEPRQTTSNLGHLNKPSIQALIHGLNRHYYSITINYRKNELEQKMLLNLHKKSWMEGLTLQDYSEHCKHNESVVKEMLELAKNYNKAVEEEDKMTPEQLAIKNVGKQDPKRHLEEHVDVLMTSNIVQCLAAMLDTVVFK
Chain of UniProt Q86UV5 (Q86UV5 whole entry): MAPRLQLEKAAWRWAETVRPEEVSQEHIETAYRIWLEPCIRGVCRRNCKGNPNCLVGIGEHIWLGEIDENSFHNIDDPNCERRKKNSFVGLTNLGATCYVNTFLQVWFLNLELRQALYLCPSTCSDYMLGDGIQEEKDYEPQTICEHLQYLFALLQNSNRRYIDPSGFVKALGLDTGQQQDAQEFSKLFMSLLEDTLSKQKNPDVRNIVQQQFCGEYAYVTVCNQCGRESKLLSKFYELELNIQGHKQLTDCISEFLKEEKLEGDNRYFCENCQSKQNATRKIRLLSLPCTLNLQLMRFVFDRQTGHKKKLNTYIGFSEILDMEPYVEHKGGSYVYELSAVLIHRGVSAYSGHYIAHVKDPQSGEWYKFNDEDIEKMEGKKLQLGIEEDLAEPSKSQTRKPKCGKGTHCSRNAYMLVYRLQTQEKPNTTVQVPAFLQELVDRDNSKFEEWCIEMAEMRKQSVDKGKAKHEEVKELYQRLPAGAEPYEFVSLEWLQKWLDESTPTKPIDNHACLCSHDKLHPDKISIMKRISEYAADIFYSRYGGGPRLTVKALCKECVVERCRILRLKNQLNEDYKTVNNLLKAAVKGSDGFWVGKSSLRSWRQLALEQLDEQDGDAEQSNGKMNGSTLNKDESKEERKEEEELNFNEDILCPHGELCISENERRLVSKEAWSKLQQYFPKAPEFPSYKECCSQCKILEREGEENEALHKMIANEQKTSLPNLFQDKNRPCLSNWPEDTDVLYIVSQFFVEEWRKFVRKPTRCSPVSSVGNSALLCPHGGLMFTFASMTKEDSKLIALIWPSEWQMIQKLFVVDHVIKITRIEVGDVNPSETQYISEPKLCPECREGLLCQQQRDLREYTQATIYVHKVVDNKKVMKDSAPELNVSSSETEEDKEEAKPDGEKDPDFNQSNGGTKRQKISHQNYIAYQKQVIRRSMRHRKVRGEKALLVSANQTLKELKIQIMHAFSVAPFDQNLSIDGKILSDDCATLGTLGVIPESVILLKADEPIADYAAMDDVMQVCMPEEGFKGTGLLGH
Chain of UniProt Q92560 (Q92560 whole entry): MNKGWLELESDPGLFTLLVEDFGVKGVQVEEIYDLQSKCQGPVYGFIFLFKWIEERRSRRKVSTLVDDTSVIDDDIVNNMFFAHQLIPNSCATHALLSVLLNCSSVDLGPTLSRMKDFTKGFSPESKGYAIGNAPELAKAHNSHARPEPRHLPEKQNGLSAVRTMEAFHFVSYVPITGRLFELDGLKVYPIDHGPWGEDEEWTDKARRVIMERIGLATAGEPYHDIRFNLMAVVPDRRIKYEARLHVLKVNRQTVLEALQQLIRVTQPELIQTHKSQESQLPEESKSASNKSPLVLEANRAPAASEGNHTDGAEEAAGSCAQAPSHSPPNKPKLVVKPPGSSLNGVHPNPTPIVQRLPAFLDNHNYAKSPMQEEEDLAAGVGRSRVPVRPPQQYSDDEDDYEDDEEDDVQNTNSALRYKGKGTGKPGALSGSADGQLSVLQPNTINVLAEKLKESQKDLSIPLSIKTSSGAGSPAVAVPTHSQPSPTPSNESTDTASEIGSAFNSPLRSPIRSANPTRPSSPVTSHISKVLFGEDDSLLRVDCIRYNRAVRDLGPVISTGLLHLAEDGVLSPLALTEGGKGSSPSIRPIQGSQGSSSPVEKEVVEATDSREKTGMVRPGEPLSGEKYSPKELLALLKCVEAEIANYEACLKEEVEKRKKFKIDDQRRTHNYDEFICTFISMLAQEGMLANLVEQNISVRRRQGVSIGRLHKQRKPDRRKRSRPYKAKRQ
Chain of UniProt Q6GQQ9 (Q6GQQ9 whole entry): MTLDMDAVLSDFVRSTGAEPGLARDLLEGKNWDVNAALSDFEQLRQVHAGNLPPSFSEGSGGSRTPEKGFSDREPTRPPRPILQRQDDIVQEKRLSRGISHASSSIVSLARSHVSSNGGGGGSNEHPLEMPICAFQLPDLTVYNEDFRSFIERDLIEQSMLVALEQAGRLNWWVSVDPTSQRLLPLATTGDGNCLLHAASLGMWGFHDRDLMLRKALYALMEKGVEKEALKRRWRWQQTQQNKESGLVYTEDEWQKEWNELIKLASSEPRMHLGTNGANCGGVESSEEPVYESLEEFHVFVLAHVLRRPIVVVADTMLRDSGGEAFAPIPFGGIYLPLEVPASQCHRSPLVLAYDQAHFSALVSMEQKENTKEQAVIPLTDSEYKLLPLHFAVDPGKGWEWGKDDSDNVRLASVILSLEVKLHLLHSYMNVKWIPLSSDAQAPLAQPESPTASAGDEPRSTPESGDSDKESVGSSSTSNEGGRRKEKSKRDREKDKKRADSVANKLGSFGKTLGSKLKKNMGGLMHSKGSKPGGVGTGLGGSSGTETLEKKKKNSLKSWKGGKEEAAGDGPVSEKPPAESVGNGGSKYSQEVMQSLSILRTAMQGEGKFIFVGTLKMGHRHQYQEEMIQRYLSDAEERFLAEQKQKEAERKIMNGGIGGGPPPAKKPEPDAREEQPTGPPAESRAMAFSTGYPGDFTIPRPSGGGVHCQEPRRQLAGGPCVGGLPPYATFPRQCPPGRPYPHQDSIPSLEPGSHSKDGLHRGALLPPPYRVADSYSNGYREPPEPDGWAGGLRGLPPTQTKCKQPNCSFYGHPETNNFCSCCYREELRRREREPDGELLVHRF

Target	log2 ratio of Biotin-Ahx-Ub-VS probe labelling ([1]; compound concentration: 50uM)	log2 ratio of Biotin-Ahx-Ub-VS probe labelling ([1]; compound concentration: 200uM)	log2 ratio of Biotin-Ahx-Ub-VS probe labelling ([2]; compound concentration: 50uM)	log2 ratio of Biotin-Ahx-Ub-VS probe labelling ([2]; compound concentration: 200uM)	log2 ratio of Biotin-Ahx-Ub-VS probe labelling ([3]; compound concentration: 50uM)	log2 ratio of Biotin-Ahx-Ub-VS probe labelling ([3]; compound concentration: 200uM)	log2 ratio of Biotin-Ahx-Ub-VS probe labelling ([4]; compound concentration: 50uM)	log2 ratio of Biotin-Ahx-Ub-VS probe labelling ([4]; compound concentration: 200uM)	log2 ratio of Biotin-Ahx-Ub-VS probe labelling ([5]; compound concentration: 50uM)	log2 ratio of Biotin-Ahx-Ub-VS probe labelling ([5]; compound concentration: 200uM)
OTUB1 (UniProt Q96FW1)	-0.212	-0.0215	-0.31	-0.319	0.00122	-0.246	0.0292	-0.0965	0.0783	-0.137
USP8 (UniProt P40818)	-0.193	-0.0275	-0.286	-0.268	0.0453	-0.166	-0.0844	-0.245	-0.136	-0.61
USP9X (UniProt Q93008)	-0.0287	-0.0252	-0.131	-0.237	0.0883	-0.151	0.0465	-0.214	-0.231	-1.53 (active)
BAP1 (UniProt Q92560)	-0.474	-1.23 (active)	-1.05 (active)	-2.38 (active)	-0.619	-2.44 (active)	-0.684	-1.69 (active)	-0.262	-1.91 (active)
UniProt Q8TE49	-1.68 (active)	-2.58 (active)	-0.472	-2.17 (active)	-0.368	-2.26 (active)	-2.07 (active)	-2.92 (active)	-0.151	-1.37 (active)
UniProt O00487	-0.451	-0.117	-0.207	0.0311	0.124	-0.15	-0.0195	-0.0757	0.285	0.135
USP19 (UniProt O94966)	-0.205	-0.219	-0.252	-0.38	-0.00658	-0.393	-0.0565	-0.411	-1.25 (active)	-3.86 (active)
USP48 (UniProt Q86UV5)	0.13	0.0439	-0.0252	-0.167	0.207	-0.0233	-0.00252	-0.144	-0.0747	-0.125
USP36 (UniProt Q9P275)	0.0611	0.171	-0.00761	-0.088	0.158	0.1	-0.0619	-0.0962	-0.181	-0.183
USP14 (UniProt P54578)	-0.364	0.154	-0.397	-0.0189	-0.186	-0.179	0.115	-0.537	0.108	-0.424
UCHL1 (UniProt P09936)	-0.0609	0.151	-0.516	-0.228	0.0655	-0.146	-0.0596	-0.223	0.0885	-0.474
USP4 (UniProt Q13107)	0.337	-0.155	-0.21	0.596	-0.0317	-0.104	-0.54	-0.195	-0.32	0.659
OTUD7B (UniProt Q6GQQ9)	-4.5 (active)	-5.65 (active)	-2.75 (active)	-5.2 (active)	-3.62 (active)	-5.08 (active)	-5.19 (active)	-5.13 (active)	-0.187	-1.57 (active)
